An excerpt weighted towards active compounds, which were near 6% of everything screened.
Tau fibril FP – qHTS for Inhibitors of Tau Fibril Formation, Fluorescence Polarization | Microtubule-associated protein tau (Homo sapiens), P10636 | K18 P301L tau heparin fibrillization, Alexa594 FP, 6 h | Potency, µM (series often up to 57.7 µM), actives largely listed as inhibitors | actives 0.39% (n = 280,000); further: nearly all actives have a fitted effect of over 55% in size
Target sequence (P10636 561-689 P618L limits assumed): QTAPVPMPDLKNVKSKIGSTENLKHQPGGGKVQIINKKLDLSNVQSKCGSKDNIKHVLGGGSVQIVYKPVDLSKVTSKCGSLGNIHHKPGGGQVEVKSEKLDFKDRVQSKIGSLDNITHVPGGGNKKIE
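Compound effects on tau fibrillization are measured by Alexa 594 fluorescence polarization (ex 555, em 632 nm). K18 P301L tau is used at 15 uM with 0.24 uM labeled tracer, and 20 uM heparin induces aggregation over 6 hr at 37 C.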
Tau fluor cs – Counterscreen qHTS for Inhibitors of Tau Fibril Formation, Fluorescence Polarization | Potency, µM (doses to about 57.7 µM) | AID 1463, 2008 | actives 0.93% (n = 280,000) | tau K18 P301L Alexa594 fluorescence, heparin fibrillization; further: nearly all actives have a fitted effect of over 55% in size
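Human K18 P301L tau (15 uM unlabeled plus 0.24 uM Alexa 594-labeled, final) in 100 mM sodium acetate pH 7 was mixed with compound and 20 uM heparin and incubated 6 hr at 37 C.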
Sfp PPTase inh – qHTS Assay for Inhibitors of Bacillus subtilis Sfp phosphopantetheinyl transferase (PPTase); 4'-phosphopantetheinyl transferase ffp (Bacillus subtilis), Q9F4F7; Biochemical Sfp PPTase activity, qHTS; Potency, µM, usual class: inhibitors; actives 3.5% (n = 310,000); AID 1490, 2009;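 further: the enzyme is Sfp with the accession as filed and its product quenches rhodamine fluorescence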
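Sfp 15 nM + cpd, 15 min RT; start w/ rhodamine-CoA 5 uM, BHQ-2-YbbR 12.5 uM (final); 50 mM Hepes pH 7.6, 10 mM MgCl2, 0.01% NP-40, 0.01% BSA; read 525/598 nm at 0 and 30 min.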
VDR inh – Inhibitors of the vitamin D receptor (VDR): qHTS. VDR-SRC2-3 peptide fluorescence polarization, 2 h. Vitamin D3 receptor (Homo sapiens), P11473. AID 504847, 2011. actives 0.93% (n = 400,000). Potency, µM, usual class: inhibitors
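FP read-out; VDR + SRC2-3 coactivator peptide; 23 nl compound by pintool; 2 h RT incubation; reagents held at 4 deg C, protected from light.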
PLK1 PBD inh – qHTS for Inhibitors of PLK1-PDB (polo-like kinase 1 - polo-box domain): Primary Screen; Potency, µM, actives largely listed as inhibitors; Plk1 PBD binding of FITC phosphopeptide, fluorescence polarization; Serine/threonine-protein kinase PLK1 (Homo sapiens), P53350; AID 720504, 2013; actives 2.8% (n = 360,000); further: series mostly up to about 57 µM; nearly all actives have a fitted effect of over 65% in size
Target sequence (P53350 whole entry, looked up, the tested form may be a part): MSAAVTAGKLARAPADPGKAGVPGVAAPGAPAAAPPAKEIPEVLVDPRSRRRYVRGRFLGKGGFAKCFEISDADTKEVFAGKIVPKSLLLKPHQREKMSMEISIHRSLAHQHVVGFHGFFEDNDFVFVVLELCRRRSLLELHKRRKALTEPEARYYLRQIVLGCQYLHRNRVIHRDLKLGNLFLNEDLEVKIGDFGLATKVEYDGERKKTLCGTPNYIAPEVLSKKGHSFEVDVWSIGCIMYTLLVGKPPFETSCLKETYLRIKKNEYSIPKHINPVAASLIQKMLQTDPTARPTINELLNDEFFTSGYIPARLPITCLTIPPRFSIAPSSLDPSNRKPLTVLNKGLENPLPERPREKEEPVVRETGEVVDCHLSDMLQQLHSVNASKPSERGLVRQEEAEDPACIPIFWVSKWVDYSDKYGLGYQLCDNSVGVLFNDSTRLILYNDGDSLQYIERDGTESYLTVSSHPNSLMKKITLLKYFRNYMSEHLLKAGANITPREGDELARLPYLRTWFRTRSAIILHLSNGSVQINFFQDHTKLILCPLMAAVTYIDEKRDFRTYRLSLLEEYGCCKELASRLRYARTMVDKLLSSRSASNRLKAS
Tau ThT inhib – qHTS for Inhibitors of Tau Fibril Formation, Thioflavin T Binding; Microtubule-associated protein tau (Homo sapiens), P10636; recombinant tau K18 P301L (four-repeat tau fragment), heparin-induced fibrillization, ThT fluorescence; Potency, µM (highest dose often 57.4 µM), usual class: inhibitors; actives 2.1% (n = 270,000); AID 1460, 2008; further: nearly all actives have a fitted effect of over 55% in size
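In this qHTS, human K18 P301L tau is incubated with compound and heparin for 6 hr at 37 C, and Thioflavin T fluorescence then reports fibril load.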
Large screens that a line does not name were inactive; ! = not active in a repeat; [ ] = another dose, or the depositor's remark. The call rests on the fitted dose curve; in most records, active means well fitted curve in the direction sought with a large enough effect; inconclusive means small, poorly fitted or top-dose-only effect, or another doubt; inactive means no such curve, though single readings can be large; an effect the other way counts as inactive or inconclusive.

CCOC(=O)C1CCCN(c2cc(NCCCO)c([N+](=O)[O-])c3nonc23)C1 (stereo not drawn)	none (no result: VDR inh, PLK1 PBD inh)
O=C(NCc1ccco1)c1cccn2c(=O)c3cc4ccccc4cc3nc12	Sfp PPTase inh inconclusive, Tau ThT inhib 2.8µM (no result: VDR inh, PLK1 PBD inh)
c1coc(-c2nnc3sc(C4CCCCC4)nn23)c1	Sfp PPTase inh 35.5µM, PLK1 PBD inh 10.6µM
O=c1[nH]nc(Cc2ccc(-c3ccc(Cl)cc3)o2)c2ccccc12	Sfp PPTase inh 56.2µM
Cc1ccc2c(c1)NC(=O)C(CC(=O)NCc1ccc(F)cc1)O2 (stereo not drawn)	none
C[N+](C)(C)CCC(=O)N1C/C(=C/c2ccccc2)C(=O)/C(=C\c2ccccc2)C1	VDR inh 79.4µM (no result: Tau fibril FP, Tau fluor cs, Sfp PPTase inh, Tau ThT inhib)
Cc1c(C(=O)OCC(C)C)[nH]c2c1C(=O)CC(c1ccco1)C2 (stereo not drawn)	Sfp PPTase inh 39.8µM, Tau ThT inhib inconclusive
Cc1ccc(/C(=N/Nc2nc3ccccc3s2)C2=C(O)c3ccccc3C2=O)cc1	Tau fluor cs inconclusive, Sfp PPTase inh 79µM, VDR inh inconclusive, PLK1 PBD inh inconclusive, Tau ThT inhib inconclusive
CCCC(=O)NC(=S)Nc1cccc(NC(=O)c2ccc(Cl)cc2Cl)c1	PLK1 PBD inh 27µM
CCOc1cc(CNC(C)(C)CO)cc(Br)c1OCc1ccc(Cl)cc1Cl	Sfp PPTase inh 45µM
CCN(CC)C(=O)CSc1nc(N)c(C#N)c(-c2cccs2)c1C#N	none
Cc1ccc(S(=O)(=O)N2CCN(Cc3ccccc3)CC2)s1	none (no result: Tau fibril FP, Tau fluor cs, Sfp PPTase inh, Tau ThT inhib)
NC(=O)C1CCN(C(=O)c2ccc(Cl)c(S(=O)(=O)NCc3ccco3)c2)CC1	none (no result: Tau fibril FP, Tau fluor cs, Sfp PPTase inh, Tau ThT inhib)
O=C(Nc1cccc(Cl)c1)Nc1cccc(Cl)c1	Tau fibril FP inconclusive
C=CC1=C(C(=O)O)N2C(=O)C(NC(=O)/C(=N\O)c3csc(N)n3)C2SC1 (stereo not drawn)	VDR inh inconclusive, Tau ThT inhib inconclusive (no result: PLK1 PBD inh)
COc1cc(CNCc2ccncc2)cc(Br)c1OCc1ccccc1F	none
CC(C)(C)c1ccc(C(=O)N2CCNCC2)cc1	none
O=C1C(F)=CC(COC(c2ccccc2)(c2ccccc2)c2ccccc2)OC1n1cc(F)c(=O)[nH]c1=O (stereo not drawn)	VDR inh 45µM, PLK1 PBD inh 6µM (no result: Tau fibril FP, Tau fluor cs, Sfp PPTase inh, Tau ThT inhib)
CC1CC(C)CN(CCCNC(=O)c2ccc3c(c2)NC(=O)CS3)C1 (stereo not drawn)	PLK1 PBD inh 30µM (no result: Tau fibril FP, Tau fluor cs, Tau ThT inhib)
c1cnc2nc(CSc3ncn[nH]3)cn2c1	none
CC(C)(C)N1C(=O)c2ccccc2NC(=O)C1C(=O)NCc1ccco1 (stereo not drawn)	none (no result: Tau fibril FP, Tau fluor cs, Sfp PPTase inh, VDR inh, Tau ThT inhib)
O=C(O)CN1C(=O)/C(=C\c2cccc(OCc3ccccc3)c2)SC1=S	VDR inh 56µM, PLK1 PBD inh 24µM (no result: Tau fibril FP, Tau fluor cs, Tau ThT inhib)
CC(C)c1ccc(CN2C(=O)NC3(CCCCCC3)C2=O)cc1	PLK1 PBD inh 26.7µM (no result: Tau fibril FP, Tau fluor cs, Tau ThT inhib)
COc1ccc(OC)c(/C=C/c2ccc3cccc(O)c3n2)c1	none (no result: Tau fibril FP, Tau fluor cs, VDR inh, PLK1 PBD inh, Tau ThT inhib)
CCc1ccc(-c2cc(C(=O)N/N=C/c3c[nH]c4ccccc34)[nH]n2)cc1	Tau fluor cs 10µM[quencher], Tau ThT inhib inconclusive
Cc1cc(Br)ccc1N=C1NC(=O)CS1	Sfp PPTase inh 39.8µM, PLK1 PBD inh 26.7µM (no result: Tau fibril FP, Tau fluor cs, Tau ThT inhib)
CCc1ccc(-n2nnnc2SCC(=O)Nc2ccc(NC(C)=O)cc2)cc1	none (no result: Tau fibril FP, Tau fluor cs, Tau ThT inhib)
O=C(Nc1ccccc1C(=O)Nc1ccccc1C(=O)O)c1ccccc1	PLK1 PBD inh inconclusive (no result: Tau fibril FP, Tau fluor cs, Tau ThT inhib)
C#CCSc1nc(-c2cccs2)ccc1C#N	Tau fibril FP inconclusive
CCN(CC)c1ccc(C=Nc2ccc(C)cc2C)c(O)c1	Tau ThT inhib inconclusive
CCCCOc1ccc2c(c1)C(=O)c1cc(O)ccc1-2	Tau fibril FP inconclusive, Tau fluor cs 14µM[quencher], Tau ThT inhib 11µM
Cc1ccc(S(=O)(=O)c2nc(-c3cccc(C)c3)oc2N2CCCCC2)cc1	none (no result: Sfp PPTase inh, PLK1 PBD inh)
c1csc(C2C3=C(Nc4ncnn42)c2ccccc2OC3)c1 (stereo not drawn)	Sfp PPTase inh 50µM
COC(=O)C1=C(C(=O)OC)[C@@H]2N(Cc3ccccc3)c3ccccc3[C@@]23C[C@@H](C(=O)OC)N(S(=O)(=O)c2ccc(OC)cc2)C3=N1	none (no result: VDR inh, PLK1 PBD inh)
CCOc1ccc(NC(=O)C2CCCN(S(=O)(=O)c3ccc4[nH]c(=O)ccc4c3)C2)cc1 (stereo not drawn)	PLK1 PBD inh 27µM
COc1cccc(/C=C2\CCc3ccccc3C2=O)c1	Tau ThT inhib inconclusive
O=C(CSc1ncc(-c2ccccc2)[nH]1)Nc1ccccc1	Tau fluor cs inconclusive
COC(=O)c1c(N2C(=O)CC(Sc3ncccc3C(=O)O)C2=O)sc(C)c1C (stereo not drawn)	Tau fluor cs inconclusive, Sfp PPTase inh 89µM (no result: Tau ThT inhib)
O=C(NNc1ccccc1)c1ccc(Cl)c(Cl)c1	VDR inh inconclusive (no result: Tau fibril FP, Tau fluor cs, Sfp PPTase inh, Tau ThT inhib)
